ALDH1A1 block: blocks purified human ALDH1A1 activity; P00352; Purified ALDH1A1, NADH fluorescence, propionaldehyde substrate; Potency, µM (series often up to 75.3 µM), for inactives: top-dose activity, negative = inhibition, actives largely listed as inhibitors; hit rate 7.3% among 220,000; AID 1030;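 also: potency is read from the fitted curve at half-maximal effect; plate controls were no enzyme wells and a reference inhibitor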
Target sequence (P00352 whole entry, looked up): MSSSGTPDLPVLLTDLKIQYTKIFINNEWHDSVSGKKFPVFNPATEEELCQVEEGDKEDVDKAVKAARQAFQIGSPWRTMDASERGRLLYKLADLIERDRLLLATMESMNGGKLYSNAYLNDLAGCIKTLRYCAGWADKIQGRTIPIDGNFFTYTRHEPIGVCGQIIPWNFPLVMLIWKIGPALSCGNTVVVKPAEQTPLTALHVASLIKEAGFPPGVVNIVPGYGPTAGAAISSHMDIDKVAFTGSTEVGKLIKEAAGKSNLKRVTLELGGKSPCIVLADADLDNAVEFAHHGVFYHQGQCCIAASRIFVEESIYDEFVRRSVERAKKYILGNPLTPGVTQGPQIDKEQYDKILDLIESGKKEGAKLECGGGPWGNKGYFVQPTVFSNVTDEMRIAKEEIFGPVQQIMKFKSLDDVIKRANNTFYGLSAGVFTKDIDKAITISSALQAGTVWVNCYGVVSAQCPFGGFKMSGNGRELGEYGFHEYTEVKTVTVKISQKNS
HPGD inh: inhibitors of human 15-hydroxyprostaglandin dehydrogenase (HPGD); P15428; Potency, µM, inactives show top-dose activity change, negative = inhibition, actives largely listed as inhibitors; hit rate 4.3% among 150,000; purified HPGD, NADH fluorescence kinetic, PGE2 substrate; also: potency is read from the fitted curve at half-maximal effect
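NADH formation kinetics: reaction with 30 uM PGE2 and 1 mM NAD+ (final), 20 nM enzyme, Tris-HCl pH 8 with Tween 20, after 15 min compound preincubation at room temperature. Fluorescence change, last versus first of five reads.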
IMPase inh: cell-permeable inhibitors of inositol monophosphatase (IMPase). P97697. CHO-M1 cells, IP1 accumulation, HTRF TR-FRET ratio. inhibition (IP1 accumulation), % at 46.1 µM. 120,000 tested, under 10 active. AID 901; active = well fitted curve in the direction sought with a large enough effect in the signal ratio, not every such curve was filed as active; inconclusive = small, poorly fitted or top-dose-only effect, or a change in a side signal; inactive = no such curve, though single readings can be large or run the other way; the % refers to the signal ratio;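 also: cells stimulated with carbachol in lithium chloride buffer; plate controls were DMSO basal wells for no effect and reference inhibitor wells for full effect; higher means more IMPase inhibition seen as more IP1 and lower FRET ratio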
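Seeded CHO-M1 cells were dosed with compound at up to 46 uM, stimulated with carbachol for 30 min, then lysed in IP-One detection reagents. Higher IP1 lowers the TR-FRET signal.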
Numbers without * were called inactive; ? = inconclusive; / = not tested or not shown; [ ] = another dose, or the depositor's remark. Hits are enriched below; roughly 9% of the tested compounds scored in any of these assays. Unless noted, calls follow the shape of the dose curve; as a rule, active = well fitted inhibition curve with a large enough effect (not every such curve was filed as active); inconclusive = small, poorly fitted or top-dose-only effect, or another doubt; inactive = no such curve, though single readings can be large or run the other way. Unless noted, % is scaled to controls: 0 for no effect and ±100 for the full control effect.

SMILES	ALDH1A1 block	HPGD inh	IMPase inh
CC1(C)CC(=O)C(C=Nc2cccnc2)=C(O)C1	7.94µM*	-4.7%	4.6
COC(=O)[C@@H]1C[C@@H]2CC[C@@H](O)C[C@@H]2N1Cc1ccc(C)s1	1.8%	-8.1%	/
CCCN1C(=O)/C(=C/c2ccc(C)o2)NC1=S	7.08µM*	/	/
C=CCn1cnc2c(c1=O)c1nc3ccccc3nc1n2/N=C/c1cc(OC)c(OC)c(OC)c1	-5.5%	-14.6%	9.0
NCCS(=O)O	-1.6%	-5.8%	1.8
CCn1c(CNC(=O)Cc2ccc(OC)cc2)nnc1SCCOc1ccccc1	-0.8%	-3.6%	0.6
Clc1ccc(Cn2ncc3c(N4CCOCC4)ncnc32)cc1	-4.1%	-3.5%	4.8
c1ccc(CSc2nnnn2-c2ccccc2)cc1	?	-20.3%	1.4
Clc1ccccc1-c1nc2nc3ccccc3nc2n1-c1ccc2c(c1)OCO2	11.2µM*	-16.4%	/
COC(=O)C(C(C)=O)C1c2ccccc2C=C(C)N1C(=O)OC (centres undefined)	20.0%[13.5 µM]	-4.8%	/
Cc1ccccc1Nc1nnc(SCC2CCCCO2)s1 (centres undefined)	-0.2%	-19.0%	/
O=C(COc1cccnc1[N+](=O)[O-])NCCc1ccccc1	-7.5%	/	/
O=C(O)CNC(=O)/C(=C/c1ccco1)NC(=O)/C=C/c1ccccc1	16.4%	-16.4%	/
O=C(Cn1c(-c2ccccc2)noc1=O)N1CCC(Cc2ccccc2)CC1	1.2%	/	/
COc1ccc(CCNC(=O)CSc2nnc3ccc(-c4cccnc4)nn23)cc1	5.5%	/	/
CN(C)c1ccc(C=Nc2cnn(C)c2C(N)=O)cc1	3.55µM*	-29.3%	1.9
O=C(CN1C(=O)C2CCCCC2C1=O)Nc1nc(-c2ccccn2)cs1 (centres undefined)	22.4µM*	28.2µM*	6.7
CCc1ccc(-c2csc3[n+]2CCN3C(C)=O)cc1	?	14.1µM*	-0.5
Cc1cccc(CC2S/C(=N/N=C/c3ccco3)N(c3ccccc3)C2=O)c1 (centres undefined)	?	-19.8%	/
Cc1cc(S(=O)(=O)N(Cc2ccc3c(c2)OCO3)CC2CCCO2)ccc1-n1cnnn1 (centres undefined)	?	-10.0%	14.6
Cc1cn(-c2ccc(Br)cc2)[nH]c1=O	3.9%	25.1µM*	15.4
C/C=C(\C)C(=O)O[C@H]1C[C@@]2(C)CCC(C(C)C)C2(O)CC[C@@]1(C)O (some centres undefined)	-5.0%	-1.8%	/
CN1CCN(C2=C(Cl)C(=O)N(c3ccc(Cl)c(Cl)c3)C2=O)CC1	25.1µM*	-10.6%	-1.5
Cc1ccccc1N1C(=O)CC(Sc2nnc(-c3ccccc3)o2)C1=O (centres undefined)	7.94µM*	-28.8%	?
COc1ccc(Cl)cc1S(=O)(=O)n1ccnc1C(C)C	?	-7.3%	4.5
SMILES	ALDH1A1 block	HPGD inh	IMPase inh
O=C(O)CNC(=O)c1ccc(S(=O)(=O)N2CCOCC2)cc1	18.0%	-5.5%	2.1
c1ccc(Cn2c(NCc3ccccn3)nc3ccccc32)cc1	-5.4%	/	/
C=C1C[C@@]23C[C@@]1(O)CC[C@@H]2[C@]12C=C[C@@H](O)[C@](C)(C(=O)O1)[C@@H]2[C@@H]3C(=O)O	5.9%	-5.4%	0.9
S=c1[nH]nc(C2CCCCC2)n1/N=C/c1ccncc1	-7.7%	/	/
COCCCNC(=O)CN(c1cccc(Cl)c1)S(C)(=O)=O	2µM*	-8.8%	-5.7
CC(=O)Nc1ccc(S(=O)(=O)N2CCOCC2)cc1	0.0%	2.1%	-13.8
O=C(NC12CC3CC(CC(C3)C1)C2)N1CCC(O)(c2ccc3c(c2)OCO3)CC1	?	-13.0%	-6.4
C=CSc1sc(Cl)c(N(C)C)c1[N+](=O)[O-]	7.94µM*	/	/
C(=C\c1ccccc1)/CSc1nnc(-c2cccnc2)o1	?	-11.2%	1.8
COC(=O)/C=c1/s/c(=C(/C#N)C(=O)N2CCCCC2)n(-c2ccccc2)c1=O	-11.0%	-13.3%	-13.4
COc1ccccc1NC(=O)CN(Cc1ccco1)C(=O)c1cc2ccccc2o1	22.4µM*	/	/
Cc1ccc(-c2n[nH]c(=S)n2/N=C/c2cccn2C)cc1	-16.2%	8.91µM*	2.1
O=c1[nH]c(-c2ccccc2)cs1	15.0%	-1.1%	/
COc1ccc2cc(CN(CC3CCCO3)C(=S)Nc3ccccc3)c(=O)[nH]c2c1 (centres undefined)	7.08µM*	/	/
COc1ccccc1NC(=O)NC1(C(=O)N2CCCCCC2)CCCCC1	7.08µM*	-3.7%	7.1
COc1ccnc(Oc2ccc(F)cc2)c1C(=O)N/C=N/OCc1c(Cl)cccc1Cl	-6.2%	-9.7%	0.9
CNC(=S)NNC(=O)c1cccc(C(F)(F)F)c1	0.2%	-14.2%	-1.3
CCN(CC(=O)Nc1cccc(C#N)c1)CC(=O)Nc1cccc(OC)c1	-2.2%	/	/
O=C1SCC(c2ccc(Cl)cc2Cl)=NN1Cc1nnc(-c2ccccc2)o1	-6.7%	31.6µM*	/
CN(C)C(=O)c1cc(C(=O)c2ccccc2Cl)c[nH]1	7.94µM*	/	/
O=C(O)/C=C/C(=O)Nc1nccs1	-0.3%	/	/
Cc1cccc(NC(=S)NNC(=O)c2csc3c2CCCC3)c1	?	0.8%	4.7
CC1(C(=O)NCc2ccc(Cl)c(Cl)c2)Oc2cccnc2NC1=O (centres undefined)	11.1%	/	/
CCOC(=O)C1=C(C)N(C)C(=O)NC1c1ccc(C)s1 (centres undefined)	11.2%	-3.9%	0.6
CCn1ccnc1CN(C)Cc1cn(-c2ccc(C)cc2)nc1-c1cccc(C)c1	-6.6%	/	/
SMILES	ALDH1A1 block	HPGD inh	IMPase inh
COc1ccc(NC(=S)NCc2cccnc2)cc1	0.5%	/	/
Cc1ccc(S(=O)(=O)/C(C#N)=C/c2c(N3CCOCC3)nc3ccccn3c2=O)cc1	2.0%	15.8µM*	3.8
Nc1nc(-c2cccs2)c(NC(=O)c2ccccc2)s1	20µM*	-5.7%	21.3
CCOC(=O)CSc1nc(C(C)(C)C)cc(C(F)(F)F)c1C#N	7.1%	-10.4%	-4.2
O=C(COC(=O)c1ccccc1)NCC1CCCO1 (centres undefined)	-6.7%	-29.6%	-10.1
C/C(CS(=O)(=O)c1ccccc1)=N\O	13.4%	/	/
COc1cccc(-c2nccc(NC3CCNCC3)n2)c1	6.5%	-3.5%	/
CCOc1cc(CNc2ccc(N3CCCCC3)cc2)cc(Br)c1OCC(=O)NC(C)(C)C	?	-13.7%	/
N#C/C(=N\Nc1cccc(F)c1)C(=N)N1CCCCCC1	4.6%	/	/
CC(C)Cc1nnc(NS(C)(=O)=O)s1	25.1µM*	-19.3%	?
CS(=O)(=O)Nc1ccc([N+](=O)[O-])cc1OC1CCCCC1	22.4µM*	-28.5%	-0.6
O=C(CSc1nnc2ccccn12)Nc1ccc(S(=O)(=O)N2CCOCC2)cc1	25.1µM*	/	/
CCOC(=O)/C(C)=C1\NC(C)(C)Cc2ccccc21	?	20µM*	/
Cc1ccc(NC(=S)N(CCN(C)C)Cc2cc3cc(C)ccc3[nH]c2=O)cc1	-5.5%	/	/
CN(C)S(=O)(=O)c1cccc(NC(=O)COC(=O)/C=C/c2ccco2)c1	-7.3%	-15.5%	/
COc1ccc(-c2cc(C(=O)Nc3sc4c(c3C#N)CCCC4)c3ccccc3n2)cc1OC	-10.0%	-22.2%	-4.9

Screens as filed in PubChem.
